The values below come from PubChem BioAssay (EPA / NIEHS).

The structures appear in SMILES notation. Where a structure was tested more than once in an assay, its records may differ in their call. Activity calls are given as the source filed them. The calls were made as follows: active = hit-call score of the fitted dose curve at least 0.9, where 1 is the maximum; inactive = score below 0.9.

Read-out in experiment [1]: Interleukin-1 alpha (IL1a), IL1A (gene 3552)
Put plainly: BSK_KF3CT_IL1a: BioMAP Diversity Plus: KF3CT Assay for Interleukin-1 alpha (IL1a) Biomarker Activity (AID 2283070). The settings on record: primary human keratinocytes with fibroblasts; actives raise or lower the signal. An outline of the steps: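 Primary human keratinocyte plus foreskin fibroblast co-culture, dosed and measured at 24 h in 96-well plates. IL-1a level quantified by ELISA; bidirectional fit relative to DMSO.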

Read-out in experiment [2]: TIMP metallopeptidase inhibitor 2 (TIMP2), TIMP2 (gene 7077)
Put plainly: BSK_KF3CT_TIMP2: BioMAP Diversity Plus: KF3CT Assay for TIMP metallopeptidase inhibitor 2 (TIMP2) Biomarker Activity (AID 2283071). The note with it: primary human keratinocytes with fibroblasts; actives raise or lower the signal. The essentials: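 Co-culture of human primary keratinocytes and foreskin fibroblasts, measured 24 h after chemical dosing. TIMP-2 quantified by ELISA and fitted in both directions relative to DMSO. Cytotoxicity checked in parallel cultures by SRB total-protein staining.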

Read-out in experiment [3]: C-C motif chemokine 2 (Homo sapiens) (UniProt P13500)
In words: BSK_KF3CT_MCP1: BioMAP Diversity Plus: KF3CT Assay for Monocyte Chemoattractant Protein 1 (MCP1/CCL2) Biomarker Activity (AID 2283073). The settings on record: primary human keratinocytes with fibroblasts; actives raise or lower the signal. An outline of the steps: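 Human keratinocyte plus foreskin fibroblast primary co-culture exposed to chemical for 24 h. MCP-1 levels measured by ELISA. Bidirectional curve fitting relative to DMSO negative control as baseline.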

Read-out in experiment [4]: Matrix Metallopeptidase 9 (MMP9), MMP9 (gene 4318)
In words: BSK_KF3CT_MMP9: BioMAP Diversity Plus: KF3CT Assay for Matrix Metallopeptidase 9 (MMP9) Biomarker Activity (AID 2283074).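 As to AC50: MMP9 protein level quantified by ELISA in the co-culture.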 The note with it: primary human keratinocytes with fibroblasts; actives raise or lower the signal. An outline of the steps: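 Human keratinocyte and foreskin fibroblast co-culture exposed to chemicals for 24 h; MMP9 biomarker measured by ELISA, bidirectional fitting relative to DMSO; cytotoxicity tracked by SRB total protein staining in parallel cultures.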

Read-out in experiment [5]: urokinase plasminogen activator (uPA), PLAU (gene 5328)
Put plainly: BSK_KF3CT_uPA: BioMAP Diversity Plus: KF3CT Assay for urokinase plasminogen activator (uPA) Biomarker Activity (AID 2283075). The settings on record: primary human keratinocytes with fibroblasts; actives raise or lower the signal. The essentials:
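Primary human keratinocyte/foreskin fibroblast co-culture exposed to chemical; uPA measured by ELISA at 24 h. Bidirectional fit versus DMSO, with parallel SRB total-protein staining for cytotoxicity.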

Read-out in experiment [6]: CD40, CD40 (gene 958)
In words: BSK_LPS_CD40: BioMAP Diversity Plus: LPS Assay for CD40 Biomarker Activity (AID 2283076). The settings on record: primary human HUVEC with PBMC; actives raise or lower the signal. An outline of the steps: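 Primary human umbilical vein endothelial cells co-cultured with peripheral blood mononuclear cells, LPS-stimulated, were dosed with chemical and read 24 h later. CD40 levels were measured by ELISA and fitted bidirectionally against DMSO as negative control and baseline.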

Read-out in experiment [7]: E-selectin (Homo sapiens) (UniProt P16581)
In words: BSK_LPS_Eselectin: BioMAP Diversity Plus: LPS Assay for Eselectin Biomarker Activity (AID 2283077). The note with it: primary human HUVEC with PBMC; actives raise or lower the signal. The essentials:
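Human umbilical vein endothelial cells co-cultured with peripheral blood mononuclear cells under LPS stimulation; E-selectin measured by ELISA 24 h after chemical dosing. Activity fitted bidirectionally against DMSO as negative control and baseline.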

Read-out in experiment [8]: Interleukin-8 (IL8), CXCL8 (gene 3576)
Put plainly: BSK_LPS_IL8: BioMAP Diversity Plus: LPS Assay for Interleukin-8 (IL8) Biomarker Activity (AID 2283078). The note with it: primary human HUVEC with PBMC; actives raise or lower the signal. An outline of the steps:
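Human umbilical vein endothelial cells co-cultured with PBMC were stimulated with LPS; IL-8 levels were measured by ELISA 24 h after chemical dosing. Activity was fitted bidirectionally against DMSO as negative control and baseline.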

Experiment [9] in a line: BSK_LPS_SRB: Viability Assessment in the BioMAP Diversity Plus: LPS Assay (AID 2283079).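 Also: total protein by sulforhodamine B absorbance as a cytotoxicity measure; measured one day after compound addition; fitted in both directions against DMSO so loss or gain of signal counts.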 The note with it: primary human HUVEC with PBMC. The essentials:
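Human umbilical vein endothelial cells co-cultured with PBMC (LPS system) were dosed for 24 h. Total protein was stained with 0.1% sulforhodamine B after 10% TCA fixation, read at 560 nm, and fitted bidirectionally against DMSO baseline.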

Read-out in experiment [10]: Interleukin-1 alpha (IL1a), IL1A (gene 3552)
Put plainly: BSK_LPS_IL1a: BioMAP Diversity Plus: LPS Assay for Interleukin-1 alpha (IL1a) Biomarker Activity (AID 2283080). The note with it: primary human HUVEC with PBMC; actives raise or lower the signal. The essentials:
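Human umbilical vein endothelial cells co-cultured with peripheral blood mononuclear cells were LPS-stimulated and exposed to test chemicals for 24 h. IL-1 alpha was quantified by ELISA, with bidirectional curve fitting against DMSO as the negative control and baseline.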

Read-out in experiment [11]: Monocyte Chemoattractant Protein-1 (MCP1), CCL2 (gene 6347)
Put plainly: BSK_LPS_MCP1: BioMAP Diversity Plus: LPS Assay for Monocyte Chemoattractant Protein-1 (MCP1) Biomarker Activity (AID 2283081). The settings on record: primary human HUVEC with PBMC; actives raise or lower the signal. An outline of the steps:
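HUVEC plus PBMC co-culture (human primary cells, LPS system) exposed to test chemical for 24 h; MCP-1 measured by ELISA. Bidirectional curve fitting against DMSO baseline; parallel SRB total-protein staining flags overt cytotoxicity.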

The nature of experiment [12]: BSK_LPS_PGE2: BioMAP Diversity Plus: LPS Assay for Prostaglandin E2 (PGE2) Biomarker Activity (AID 2283082). The settings on record: primary human HUVEC with PBMC; actives raise or lower the signal. An outline of the steps: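 HUVEC plus human PBMC co-culture stimulated with LPS; secreted PGE2 quantified by ELISA 24 h after chemical dosing. Activity fitted bidirectionally against DMSO baseline; parallel SRB staining (0.1% SRB after 10% TCA fixation, 560 nm) flags overt cytotoxicity.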

Read-out in experiment [13]: Macrophage colony-stimulating factor (MCSF), CSF1 (gene 1435)
In words: BSK_LPS_MCSF: BioMAP Diversity Plus: LPS Assay for Macrophage colony-stimulating factor (MCSF) Biomarker Activity (AID 2283083). The settings on record: primary human HUVEC with PBMC; actives raise or lower the signal. The essentials: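 Human umbilical vein endothelial cells co-cultured with peripheral blood mononuclear cells were exposed to compound for 24 h. M-CSF levels were measured by ELISA, and bidirectional curve fitting used DMSO as the negative control and baseline.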

Read-out in experiment [14]: Tissue Factor, F3 (gene 2152)
Put plainly: BSK_LPS_TissueFactor: BioMAP Diversity Plus: LPS Assay for Tissue Factor Biomarker Activity (AID 2283084). The note with it: primary human HUVEC with PBMC; actives raise or lower the signal. The essentials: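 Human umbilical vein endothelial cells co-cultured with peripheral blood mononuclear cells were dosed and stimulated with LPS. Cell-surface CD142 was quantified by ELISA at 24 h. Activity was fitted bidirectionally against DMSO baseline.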

Read-out in experiment [15]: Tumor necrosis factor (Homo sapiens) (UniProt P01375)
In words: BSK_LPS_TNFa: BioMAP Diversity Plus: LPS Assay for Tumour Necrosis Factor alpha (TNFa) Biomarker Activity (AID 2283085). The settings on record: primary human HUVEC with PBMC; actives raise or lower the signal. An outline of the steps:
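Human umbilical vein endothelial cells co-cultured with PBMC and stimulated with LPS. TNFa was measured by ELISA 24 h after chemical dosing, fitted bidirectionally relative to DMSO.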

Read-out in experiment [16]: Vascular cell adhesion molecule 1 (VCAM1), VCAM1 (gene 7412)
In words: BSK_LPS_VCAM1: BioMAP Diversity Plus: LPS Assay for Vascular cell adhesion molecule 1 (VCAM1) Biomarker Activity (AID 2283086). The settings on record: primary human HUVEC with PBMC; actives raise or lower the signal. The essentials: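 Human umbilical vein endothelial cells co-cultured with PBMC and stimulated with LPS; VCAM-1 measured by ELISA 24 h after dosing. Bidirectional curve fitting against DMSO baseline; cytotoxicity tracked in parallel by SRB total-protein staining.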

Read-out in a further experiment: CD38, CD38 (gene 952)
Put plainly: BSK_SAg_CD38: BioMAP Diversity Plus: SAg Assay for CD38 Biomarker Activity (AID 2283087). The note with it: primary human HUVEC with PBMC; actives raise or lower the signal. The essentials: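 Human HUVEC plus PBMC co-culture stimulated with superantigen; CD38 measured by ELISA 24 h after chemical dosing. Fluorescence read-out, bidirectional fit against DMSO; cytotoxicity tracked in parallel by SRB and Alamar Blue.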

Read-out in experiment [17]: CD40, CD40 (gene 958)
In words: BSK_SAg_CD40: BioMAP Diversity Plus: SAg Assay for CD40 Biomarker Activity (AID 2283088). The note with it: primary human HUVEC with PBMC; actives raise or lower the signal. An outline of the steps: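 Human umbilical vein endothelial cells co-cultured with PBMC; CD40 levels measured by ELISA with fluorescence read-out 24 h after chemical dosing. Gain or loss of signal fitted bidirectionally against DMSO baseline.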

Read-out in another experiment: CD69, CD69 (gene 969)
Put plainly: BSK_SAg_CD69: BioMAP Diversity Plus: SAg Assay for CD69 Biomarker Activity (AID 2283089). The note with it: primary human HUVEC with PBMC; actives raise or lower the signal. The essentials:
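Values derive from bidirectional fitting relative to DMSO vehicle. Cells: umbilical vein endothelium plus peripheral blood mononuclear cells, treated 24 h before fluorescent ELISA for CD69.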

Tumor necrosis factor (Homo sapiens), sequence (P01375 whole entry, looked up): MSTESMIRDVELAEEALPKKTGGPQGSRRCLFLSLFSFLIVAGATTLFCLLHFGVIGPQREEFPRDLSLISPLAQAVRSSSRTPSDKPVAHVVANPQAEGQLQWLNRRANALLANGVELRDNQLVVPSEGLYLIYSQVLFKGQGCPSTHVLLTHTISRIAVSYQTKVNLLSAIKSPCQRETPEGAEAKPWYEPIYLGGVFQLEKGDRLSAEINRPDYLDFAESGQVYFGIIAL
E-selectin (Homo sapiens), sequence (P16581 whole entry, looked up): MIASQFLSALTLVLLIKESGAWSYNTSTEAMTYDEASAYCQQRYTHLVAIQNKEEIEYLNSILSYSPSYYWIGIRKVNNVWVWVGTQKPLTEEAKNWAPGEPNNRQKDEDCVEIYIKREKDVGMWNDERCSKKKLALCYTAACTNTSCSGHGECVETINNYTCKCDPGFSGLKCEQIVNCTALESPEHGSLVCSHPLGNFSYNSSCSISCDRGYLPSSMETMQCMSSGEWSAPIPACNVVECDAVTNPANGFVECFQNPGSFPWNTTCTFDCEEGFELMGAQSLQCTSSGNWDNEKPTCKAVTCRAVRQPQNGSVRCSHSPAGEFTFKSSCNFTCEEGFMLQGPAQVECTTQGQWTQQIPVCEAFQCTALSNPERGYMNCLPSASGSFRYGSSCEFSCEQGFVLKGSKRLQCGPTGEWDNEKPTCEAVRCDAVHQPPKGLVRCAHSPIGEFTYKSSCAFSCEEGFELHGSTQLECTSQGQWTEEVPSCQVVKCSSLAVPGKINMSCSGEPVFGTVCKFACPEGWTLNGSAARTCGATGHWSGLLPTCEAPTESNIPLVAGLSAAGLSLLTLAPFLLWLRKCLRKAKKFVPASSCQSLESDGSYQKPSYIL

As to `OCC(F)(F)C(F)(F)C(F)(F)C(F)F`, the outcome was “inactive” in experiment [1]; “inactive” in experiment [2]; “inactive” in experiment [3]; “inactive” in [4]; “inactive” in experiment [5]; “inactive” with CD40, CD40 (gene 958) [6]. In addition, the outcome in experiment [7], in [8], in [9], in experiment [10], in experiment [11] and in experiment [12] was inactive. Besides, the outcome in [13] is “inactive”; in experiment [14] it was “inactive”; in experiment [15], “inactive”; in experiment [16], “inactive”; in the experiment with CD38, CD38 (gene 952), “inactive”; with CD40, CD40 (gene 958) [17], “inactive”. Further, in the experiment with CD69, CD69 (gene 969), the result was inactive.

With `Cc1ccc(S(=O)(=O)OCC(F)(F)C(F)(F)C(F)(F)C(F)(F)C(F)(F)C(F)F)cc1`, the outcome in [1] is “inactive”; in experiment [2], “inactive”; in [3], “inactive”; in [4], “inactive”; in experiment [5], “inactive”; with CD40, CD40 (gene 958) [6], “inactive”. Besides, the outcome in experiment [7], in [8], in experiment [9], in experiment [10], in [11] and in [12] was inactive. The outcome in experiment [13] is “inactive”; in experiment [14] it was “inactive”; in [15], “inactive”; in experiment [16], “inactive”; in the experiment with CD38, CD38 (gene 952), “inactive”; with CD40, CD40 (gene 958) [17], “inactive”. The result with CD69, CD69 (gene 969) was inactive. Besides, the AC50 is 10.8 µM (active) in experiment [4] and 30 µM (active) with CD40, CD40 (gene 958) [6].

As a reminder, the AC50 is the concentration giving half of the maximal activity seen.
